Screening data (PubChem BioAssay)
ABHD5 PLIN5 PPI = blocks binding of human ABHD5 to perilipin-5 | 360,000 compounds, 0.78% hits | inhibition, % at 4 µM | Split G. princeps luciferase complementation, luminescence, 4 h | AID 602281 | Q00G26+Q8WTS1;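 active means inhibition above the mean inhibition across every tested compound plus 3 SD, cut at about 22% in these data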;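 further: 0% = DMSO only wells and the 100% control is not disclosed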
TLR9-MyD88 inh = inhibitors of human TLR9-MyD88 binding. Q9NR96+Q99836. CHO BLA complementation TLR9-MyD88, CCF4 FRET ratio. inhibition, % at 4.98 µM. 340,000 compounds, 0.21% hits. AID 504734;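 active means inhibition above the mean over all tested compounds plus 3 SD, cut at about 21% in these data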;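 further: 0% = DMSO only wells and 100% = clavulanate BLA inhibitor control wells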
TLR4-MyD88 BLA = blocks binding of human TLR4 to MyD88; O00206+Q99836; HeLa CL3-4 TLR4/MyD88 BLA complementation, FRET ratio; inhibition, % at 8.4 µM; 200,000 compounds, 0.18% hits; AID 861; in the data active means inhibition above about 25%;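 further: 0% = vehicle and 100% = reference inhibitor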
HTR2A ag = agonists of mouse serotonin 5-HT2A receptor (HTR2A); activation, % at 7.6 µM; 360,000 compounds, 0.66% hits; P35363; CHO-K1 mHTR2A beta-arrestin complementation, luminescence; percent of 30 µM serotonin response; AID 624169;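 active means activation above a run cutoff, the mean activation of all tested compounds plus 3 SD, cut at about 14% in these data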;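 further: 0% = plate median of compound wells and 100% = 30 µM serotonin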
CRFR2-BP antag = CRF-BP/CRF-R2 complex antagonism; HEK293 CRF-R2/CRF-BP, CRF-induced calcium fluorescence; inhibition, % at 11.8 µM; 350,000 compounds, 0.59% hits;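 active means inhibition of the ligand-induced calcium signal above about 50% at the single tested concentration, limit read from the data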
NOD2-RIPK2 inh = blocks binding of human NOD2 to RIPK2; O43353; CHO BLA complementation NOD2-RIPK2, CCF4 ratio; inhibition, % at 4.98 µM; 360,000 compounds, 0.38% hits; AID 624267; in the data active means inhibition above about 21%;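 further: 0% = vehicle only and 100% = reference blocker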
MOR ag counter = OPRM1 agonism in mouse HTR2A counterscreen; AID 624380; 2,300 compounds, 5.3% hits; activation, % at 9.3 µM; shares compounds with HTR2A ag; U2OS OPRM1 beta-arrestin PathHunter, luminescence; DMSO 0%, DAMGO 9.3 µM 100%;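 active means mean activation above the mean of DMSO-only wells plus 3 SD, cut at about 0.5% in these data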
m5-HT2A ag conf = confirmation of mouse HTR2A serotonin receptor agonists; activation, % at 7.6 µM; CHO-K1 PathHunter beta-arrestin recruitment, luminescence; DMSO 0%, 30 µM serotonin 100%; 2,300 compounds, 19% hits; shares compounds with HTR2A ag; AID 624381;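 active means mean activation across triplicates above the hit threshold derived in the original primary screen, cut at about 15% in these data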
Starred values were filed as active, the others as inactive; . = no result given. A selection: hits, their analogues and other compounds. The true share with any hit is near 2.4%.

SMILES	ABHD5 PLIN5 PPI	TLR9-MyD88 inh	TLR4-MyD88 BLA	HTR2A ag	CRFR2-BP antag	NOD2-RIPK2 inh	MOR ag counter	m5-HT2A ag conf
CC(=O)Nc1ccc(S(=O)(=O)c2ccnc3cc(Cl)ccc23)cc1	4.9	6.2	.	-0.4	6.7	1.9	.	.
CN1CCN(Cc2nnc(-c3ccccc3)o2)CC1	8.0	3.3	.	1.9	-2.7	-2.8	.	.
CN1CCc2c(sc3c2c(=O)n(-c2cccc(Cl)c2)c2nncn32)C1	0.6	-6.1	-6.0	23.0*	-3.7	-1.9	0.3	2.0
CCCCN(CC)C(=O)Cn1ncc2c1-c1cc(C)ccc1OC2	-2.7	-1.6	-12.3	16.5*	-0.8	-36.9	-0.6	-0.6
CCOC(=O)C1CCN(Cc2cnc(Oc3ccc(C(C)(C)C)cc3)s2)CC1	-6.2	-1.1	1.3	18.7*	-8.7	-7.3	-0.5	38.6*
COc1ccc(C(=O)C2CCCN(Cc3ccc4c(c3)OCCO4)C2)cc1F (stereo not given)	2.1	-8.0	.	9.8	-12.2	3.5	.	.
CCOC(=O)C1CCCN(C(=O)c2ccc(SC(F)(F)F)cc2)CC1 (stereo not given)	2.8	.	.	-1.7	.	-12.6	.	.
CCOc1ccc(NC(=O)CN(C)C(=O)C2CC(=O)N(CCc3ccc(OC)c(OC)c3)C2)cc1OCC (stereo not given)	2.2	-5.9	.	4.6	-17.3	-3.2	.	.
OCc1nc2ccccc2n1CCOc1ccccc1	-5.7	-1.3	.	-6.6	46.8	-3.1	.	.
Cc1ccc(N2C(=O)C3C4C=CC(C4)C3C2=O)cc1C (stereo not given)	-2.8	-22.4	-7.9	1.8	1.0	-14.7	.	.
CC(=O)NCCNC(=O)C1(C)Cc2c(-c3ccc(C(N)=O)cc3)ccnc2O1 (stereo not given)	1.6	.	.	23.6*	.	2.3	-0.6	-1.1
CC1(C(=O)NS(=O)(=O)c2cccc(C#N)c2)CCN1C(=O)C/C=C/c1ccccc1 (stereo not given)	10.7	.	.	7.3	.	-12.3	.	.
COCC(C)n1c(C)cc(C(=O)COC(=O)c2cnc(Cl)c(Cl)c2)c1C (stereo not given)	6.6	-6.0	.	15.4*	3.1	7.3	-0.5	-2.3
CC(C)N1C(=O)CCC1C(=O)NCc1cccs1 (stereo not given)	-1.8	3.3	7.3	23.3*	-1.2	-13.7	-0.6	-3.5
COc1ccc(NC(=O)C2(C)CCN2CC2CCCCC2)cc1OC (stereo not given)	1.2	.	.	-3.4	.	2.2	.	.
CCCN1CCC(=NNc2ccc(S(=O)(=O)N3CCOCC3)cc2[N+](=O)[O-])CC1	13.6	-7.7	-3.5	17.1*	7.4	-15.4	0.2	1.4
Cc1ccc(NC(=O)COC(=O)CN2C(=O)NC(C)(C)C2=O)cc1S(=O)(=O)N1CCOCC1	1.1	-0.4	-2.8	23.9*	-21.5	-7.0	0.0	-4.2
CCCCn1c2c(c(=N)c3ccccc31)CCC2	4.2	-4.5	.	6.4	-1.8	-9.2	.	.
CC(C)(C)OC(=O)NCCc1nc(NC(=O)OCc2ccccc2)sc1C(=O)O	-8.4	.	.	-0.2	.	-9.1	.	.
Brc1ccccc1-c1nnc(SCc2nc3ccccc3s2)o1	-4.5	7.6	0.9	15.5*	20.3	-2.4	-0.5	-3.3
O=C(CN1CCN(Cc2ccccc2F)C1=O)NCCc1ccc(Cl)cc1	5.0	6.3	13.7	16.3*	-15.7	-8.0	-0.5	-7.0
CSc1ccccc1C(=O)N1CCC(CCC(=O)NC2CC2)CC1	-4.6	-1.9	.	14.8*	-13.1	2.0	-0.8	-4.2
